# Source: PubChem
# In the library only some 3.8% were active in any assay of this set; here they are far more common.
# NTR1 agonist – activates human neurotensin receptor 1; P30989; activation, % at 20 µM; hit rate 0.17% among 330,000; NTR1-U2OS beta-arrestin-GFP spot imaging, agonist mode;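 active means activation at or above 40% of the spot to cytoplasm intensity ratio, with at least 20 cells analyzed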
# Jurkat NFkB inh – lowers PMA/ionomycin-induced NF-kB signal in Jurkat cells | hit rate 0.53% among 330,000 | inhibition, % at 4 µM | PMA/ionomycin-induced NF-kB luciferase reporter, luminescence; in the data active means inhibition above about 50%
# Bfl-1 A1 inh – inhibitors of the anti-apoptotic protein A1, read as caspase activation | MEF A1-2A-BIM cells, Caspase-Glo 3/7 luminescence, 3 h; percent of clofoctol response, vehicle zero | caspase activation, % (test concentration not listed) | hit rate 0.066% among 330,000;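 active means over half of replicate activation scores above 10%, or exactly half above 10 with the replicate mean above 10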
# 697 NFkB inh – lowers PMA/ionomycin-induced NF-kB signal in 697 B cells; hit rate 0.33% among 330,000; inhibition, % at 4 µM; 697 B-cell NF-kB luciferase reporter, 16 h; AID 435022; in the data active means inhibition above about 35%
# Beta cell apopt – blocks beta cell apoptosis. INS-1E cytokine-induced death, ATP luminescence, 48 h; percent of positive-control rescue, neutral wells zero. protection from apoptosis, % (no concentration beside the values). hit rate 0.8% among 300,000. AID 435005;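 active means Every replicate reaches about 75%, or at least half do and their mean reaches it too, limit read from the data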;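 further: higher means more ATP so stronger rescue from cytokine killing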
# Mdm2-MdmX inh – human Mdm2/MdmX binding inhibition | hit rate 3% among 330,000 | AID 485346 | inhibition, % at 8 µM | O15151+Q00987 | SaOS-2 split-luciferase Mdm2/MdmX complementation, luminescence;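 active means inhibition of at least 50% at 8 µM in the primary screen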
# Mdm2 MdmX conf – human Mdm2/MdmX binding inhibition, confirmed. luminescent assay. shares compounds with Mdm2-MdmX inh. inhibition, % at 8 µM. hit rate 55% among 10,000. AID 489028; in the data active means inhibition above about 40%
# FLuc counter – inhibits full-length luciferase, flagging false Mdm2/MdmX hits; hit rate 77% among 6,200; inhibition, % at 8 µM; shares compounds with Mdm2-MdmX inh; SaOS-2 full-length luciferase counterscreen, luminescence; AID 504607;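 active means mean inhibition at 8 µM reaching about 37%, which flags the compound as non-specific, limit read from the data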;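 further: p53-null SaOS-2 cells with luciferase driven by a doxycycline-inducible promoter; compound on cells about two nights before reading with doxycycline added after day one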
# A number is an active result; n = inactive; u = inconclusive; x = no result shown.
SMILES,NTR1 agonist,Jurkat NFkB inh,Bfl-1 A1 inh,697 NFkB inh,Beta cell apopt,Mdm2-MdmX inh,Mdm2 MdmX conf,FLuc counter
CC1CN(C(=O)COC(=O)c2cnc(Cl)c(Cl)c2)CC(C)O1 (centres undefined),n,n,n,n,n,n,x,x
COc1ccc(CNC(=O)COc2ccc(C(=O)c3ccc(F)cc3)cc2)cc1,n,n,n,n,n,61,47,89
Cc1ccc(-c2ccc(SCC(=O)N3CCN(c4ccccc4)CC3)nn2)cc1,n,n,n,n,n,n,x,x
Cc1nn(Cc2ccccc2)c(C)c1CNC(=O)[C@H](C)N=C1NS(=O)(=O)c2ccccc21,x,x,n,x,n,x,x,x
CC(=O)c1ccc(S(=O)(=O)N(C)CC(=O)NCc2ccco2)cc1,n,n,n,n,n,n,x,x
O=C(CSc1nnc2ccccn12)c1ccc(OC(F)F)cc1OC(F)F,n,n,n,n,n,n,x,x
COc1ccc(CC(=O)O/N=C(\N)Cc2ccc(OC)cc2)cc1,n,n,n,n,n,n,x,x
CC1CCC(C(C)C)C(OC(=O)Cn2c(-c3ccc(F)cc3)[n+](C)c3ccccc32)C1 (centres undefined),n,n,n,n,105,89,93,57
COc1ccc(-c2cc(-c3cccs3)c(C#N)c(SCC(=O)NCc3ccco3)n2)cc1,n,n,n,n,n,56.1,70.1,51.5
CCc1ccc(CNC(=O)Cc2ccc(NC(=O)C3=C(C)OCCS3)cc2)cc1,n,n,n,n,n,n,x,x
Cc1cc(N2CCN(Cc3nc(-c4ccc(Cl)cc4)oc3C)CC2)cc(C)n1,n,n,n,n,n,64,n,68
Cc1c(NC(=O)C(C)Oc2ccccc2F)c(=O)n(-c2ccccc2)n1C (centres undefined),n,n,n,n,n,n,x,x
O=C(Nc1cccc([N+](=O)[O-])c1)c1ccc2ccccc2c1O,n,n,n,n,n,77,n,x
N#Cc1c(N2CCCCC2)nc(N2CCCCC2)c2c1CCN(Cc1ccccc1)C2,n,n,n,n,u,52.9,n,x
FC(F)(F)c1nnc2c(Sc3ccccc3)nc3ccccc3n12,n,n,n,n,n,68,n,x
Oc1ccc(CNc2ccccc2F)c2cccnc12,n,n,n,n,n,89,85,n
CCOC(=O)c1c(C)[nH]c(C)c1S(=O)(=O)NCCN1CCN(c2cc(Cl)ccc2C)CC1,n,n,n,n,n,59.0,n,x
Cc1cccc(OCCN2C(=O)C(=O)c3cc(C)ccc32)c1,n,n,n,n,n,68.6,61.6,89.6
CC(=O)Nc1ccc(SCC(=O)c2cc(C)n(-c3ccccc3)c2C)cc1,n,n,n,n,n,65,79,94
CCOC(=O)c1ccc(N2C(=O)c3n[nH]c(C)c3C2c2ccc(OC)cc2)cc1 (centres undefined),n,n,n,n,n,n,x,x
CCOC(=O)c1[nH]c(C)c(C(=O)Nc2ccc(C)c(Cl)c2)c1C,n,n,n,n,n,n,x,x
CCN(Cc1ccccc1)S(=O)(=O)c1ccc(C(=O)N(CCCN(C)C)c2nc3cc4c(cc3s2)OCO4)cc1,n,n,n,n,n,73,n,x
O=C1CC(N2CCN(S(=O)(=O)c3ccccc3F)CC2)C(=O)N1c1ccccc1Cl (centres undefined),n,n,n,n,n,n,x,x
O=C1[C@H](Oc2ccccc2)[C@@H](c2ccccc2)N1c1ccncc1,n,x,x,n,x,50,n,x
O=c1cc(O)c2sc(Nc3ccc(F)c(Cl)c3)nc2[nH]1,n,n,n,n,n,60,45,63
SMILES,NTR1 agonist,Jurkat NFkB inh,Bfl-1 A1 inh,697 NFkB inh,Beta cell apopt,Mdm2-MdmX inh,Mdm2 MdmX conf,FLuc counter
Cc1c(C=O)c2ccccn2c1C(=O)c1ccc(Cl)c([N+](=O)[O-])c1,n,n,n,n,n,66,n,x
Cc1ccc(C(C#N)c2ccc3c(C(F)(F)F)cc(C(F)(F)F)nc3n2)cc1 (centres undefined),n,n,n,n,n,58,n,x
CCOC(=O)c1c(NC(=O)COC(=O)Cc2n[nH]c(=O)c3ccccc23)sc(C(=O)NC)c1C,n,n,n,n,n,n,x,x
O=C(NCc1cccnc1)c1ccc(COc2ccccc2Br)cc1,n,n,n,n,n,n,x,x
CCc1cc(=O)[nH]c(SC/C=C/c2ccccc2)n1,n,n,n,n,n,n,x,x
COc1ccc(CN2CCN(C(=O)c3cc(-c4cccnc4)nc4ccc(Cl)cc34)CC2)c(OC)c1OC,n,n,n,n,n,51,49,73
N#CC1(NC(=O)CSc2nnc(C3CC3)n2C2CC2)CCCCC1,n,n,n,n,n,n,x,x
CCCC1=Nc2cc(C(=O)NCCCOC(C)C)ccc2Sc2ccccc21,n,n,n,n,n,50,66,71
CCCNC(=O)C(CC)NC(=O)c1cccc([N+](=O)[O-])c1 (centres undefined),n,n,n,n,n,n,x,x
Cc1nn(-c2ccccc2Cl)c2sc(C(=O)Nc3nnc(C4CC4)s3)cc12,n,n,n,n,n,74,n,x
CCCC(=O)NC(c1ccccc1OC)c1ccc2cccnc2c1O (centres undefined),n,n,n,n,95,77,82,50
Cn1c(SCC(=O)Nc2ccc3c(c2)n(C)c(=O)n3C)nnc1-c1ccncc1,n,n,n,n,n,n,x,x
CCC(=O)Nc1c(C)nn(-c2ccc(C)c(C)c2)c1C,n,n,n,n,n,n,x,x
Fc1ccc(/C=N/NC(=S)Nc2ccc(Cl)cc2Cl)cc1,n,n,n,n,n,85.0,66.0,57.9
FC(F)Sc1ccc(NC(=S)NCC2CCCCC2)cc1,n,n,n,n,n,65.2,n,x
CC(C)C(Sc1nc(-c2ccccc2)cc(-c2ccccc2)c1C#N)C(=O)O (centres undefined),n,n,n,n,n,n,x,x
CCc1ccc(-c2cc(C)no2)cc1S(=O)(=O)N1CCCN(Cc2ccc(F)cc2)C1,n,n,n,n,n,68.3,n,x
COc1ccc(C(=O)Cn2c(=N)n(C)c3ccccc32)cc1,n,n,n,n,x,n,x,x
Cc1cc(/C=N/n2c(COc3ccccc3C)nc3ccccc3c2=O)c(O)c([N+](=O)[O-])c1,n,n,n,n,79,56,64,46
